Hits are enriched below; roughly 4% of the tested compounds scored in any of these assays.
HIF-2a inh = blocks HIF-2a reporter activity; 786-0 RCC cells HIF-2a reporter, luciferase luminescence, overnight; inhibition, % at 18.8 µM; actives 0.72% (n = 360,000);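 active = inhibition of the luminescence signal of 40% or more relative to plate controls, in a single-dose primary screen at 18.75 µM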
Peg3 promoter = inhibitors of Peg3 promoter | HeLa PEG-Prom luciferase reporter, luminescence, overnight | inhibition, % at 20 µM | actives 1.7% (n = 360,000);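 active = inhibition of at least 50% at 20 µM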
CF NFkB block = cystic fibrosis NF-kB activation inhibition. actives 0.86% (n = 360,000). inhibition, % at 5 µM. AID 588850. KKLEB NF-kB-GFP reporter, PAF-induced, GFP fluorescence overnight;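 active = at least 50% inhibition at 5 µM, scaled per plate between neutral and stimulator controls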;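 also: PAF is a Pseudomonas aeruginosa culture filtrate used as stimulus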
KKLEB tox = counter-screen for CF NF-kB inhibitors: cytotoxicity. KKLEB CF airway cells viability, ATPlite luminescence, overnight; hits give low values; cells stimulated with P. aeruginosa culture filtrate. activity change (cytotoxicity), % at 5 µM. actives 0.36% (n = 360,000);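 active = corrected activity change at or below -50% at 5 µM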
TWEAK-Fn14 inh = TWEAK-Fn14 signaling inhibition | TWEAK-stimulated Fn14 reporter cells, luciferase luminescence, 8 h | inhibition, % at 10 µM | actives 2% (n = 360,000) | AID 1159606; in the data active = inhibition above about 50%
TROY signal inh = blocks TROY-dependent signaling in reporter cells. Q293 LMP1-TROYcd NF-kB luciferase reporter, 4 h. inhibition, % at 10 µM. actives 0.98% (n = 360,000). AID 1347056;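 active = compounds whose plate-normalised and pattern-corrected inhibition of the luciferase reporter signal at the single screening dose is 50% or more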
A number is an active result; – = inactive; · = not tested or not shown.

SMILES	HIF-2a inh	Peg3 promoter	CF NFkB block	KKLEB tox	TWEAK-Fn14 inh	TROY signal inh
Cc1nn(C)c(C(=O)Nc2ccc(S(=O)(=O)NC34CC5CC(CC(C5)C3)C4)cc2)c1Br	–	–	–	–	–	51.5
COc1ccc(S(=O)(=O)N(CCCN2CCOCC2)Cc2cccc3ccccc23)cc1	–	–	–	–	91.7	·
CCN(CCCNC(=O)Cn1ncc2c([nH]c3ccc(C)cc32)c1=O)Cc1ccccc1	–	–	–	–	–	–
O=C(N/N=C/c1sc(N2CCOCC2)nc1-c1ccccc1)c1ccccc1Cl	–	–	–	–	–	–
CCN1CCN(CCCNC(=O)c2ccc3c(Cl)c4c(nc3c2)CCCC4)CC1	–	73.6	–	–	–	–
COc1ccc(C2/C=C\CN(C(=O)C3CC3)[C@H](Cc3ccccc3)C(=O)N2Cc2ccc(F)cc2)cc1 (some centres not stated)	–	–	–	–	–	–
Cc1ccc(C(=O)/C=C/Nc2ccccc2C(N)=O)cc1	–	–	–	-56	58	–
O=C(O)CCc1ccc(-c2ccc(F)cc2)n1NC(=O)c1ccco1	–	–	–	–	–	–
CN(C)CCCN(C(=O)c1ccc(S(=O)(=O)N(C)C)cc1)c1nc2cc3c(cc2s1)OCO3	–	–	–	–	–	–
CC(C)(C)NC(=O)C(c1cccc2ccccc12)n1c(=O)c(-c2cc3ccccc3[nH]2)nc2ccccc21 (configuration not stated)	–	·	·	·	·	·
CC(=O)c1ccc(-c2cnc3c(NC=O)cc(-c4ccc(N5CCN(C)CC5)cc4)cn23)cc1	–	–	–	–	–	–
Cn1c(=O)c2[nH]c(CCCCCCCCc3nc4ccccc4[nH]3)nc2n(C)c1=O	–	–	–	–	70	–
CN(C)S(=O)(=O)c1ccc(SCC(=O)Nc2cccc(S(=O)(=O)N3CCCC3)c2)nc1	–	–	–	–	–	–
Cc1sc2nc(SCc3ccc(C(=O)O)cc3)n(Cc3ccco3)c(=O)c2c1C	–	–	–	–	–	60.5
O=C(Nc1ccc(CN2CCOCC2)cc1)c1ccc(Br)o1	–	–	–	–	–	–
O=C(COc1ccccc1/C=C1\SC(=S)NC1=O)Nc1ccc(F)cc1	–	–	51.9	–	–	–
COc1ccc(C(=O)N/N=C/c2cccc3cccnc23)cc1	–	–	–	–	105.2	·
CC(C)Oc1ccccc1/C=N/Nc1ccccc1[N+](=O)[O-]	–	–	–	–	–	82.3
CC(C)CCOc1ccc(C(=O)NCC(c2ccco2)N(C)C)cc1 (configuration not stated)	–	–	–	–	–	–
C/C(=N/Nc1ncc(Br)cn1)c1ccc(Br)cc1	–	–	–	–	–	–
O=C(NC(=S)Nc1cccc([N+](=O)[O-])c1)C1CCCCC1	–	–	–	–	–	–
CCCCCCCCCCC[N+](C)(C)CC/C=C1/c2ccccc2Sc2ccc(Cl)cc21	–	108	–	–	–	–
CC12CCC(=O)C=C1CCC1C2C(O)CC2(C)C1CCC2(O)C(=O)COC(=O)COCC(=O)O (configuration not stated)	–	–	70.2	–	–	–
O=C(N/N=C/c1cc(Br)ccc1O)C(=O)Nc1ccccc1OC(F)(F)C(F)F	–	57.4	–	–	–	–
COc1cccc(OC)c1C(=O)Nc1cccc2c1CCCC2	–	–	–	–	–	–
SMILES	HIF-2a inh	Peg3 promoter	CF NFkB block	KKLEB tox	TWEAK-Fn14 inh	TROY signal inh
N#Cc1nc(-c2ccco2)oc1NCCc1ccccc1	–	–	–	–	61.5	·
CN(C)c1ccc(CC(=O)N2CCCC(c3cc(C(=O)Nc4ccccc4)no3)C2)cc1 (configuration not stated)	–	–	–	–	71	76
Cc1ccc(C)c(NC(=O)c2cccc(Oc3ccc([N+](=O)[O-])cc3Cl)c2)c1	–	–	–	–	–	–
CCCCCCCCC(c1nc2ccccc2[nH]1)N1CCN=C1c1cc2ccccc2[nH]1 (configuration not stated)	–	100	–	–	–	–
Cn1c(SCC(=O)N/N=C/c2ccc([N+](=O)[O-])s2)nnc1-c1ccccc1	–	64	–	–	58	–
CC(C)C[C@H]1COc2cc(N3CC[C@H](O)C3)ccc2S(=O)(=O)N1	–	·	·	·	–	–
Cc1nc2c(OCc3ccc(C(F)(F)F)cc3)cccn2c1N(C)Cc1cccs1	–	–	–	–	–	–
Cc1csc(NC(=O)CSc2nnc(-c3ccc(Cl)cc3)n2N)n1	–	–	–	–	–	–
Cc1ccc(C(=O)N2CCC(C(=O)Nc3cccc([N+](=O)[O-])c3)CC2)cc1	–	–	–	–	–	–
O=C(O)CC1Sc2nnc(COc3ccc(Cl)cc3)n2N=C1c1ccccc1 (configuration not stated)	–	–	–	–	–	–
O=C(Nc1nc(-c2ccccc2)cs1)c1ccc2c(=O)n3c(nc2c1)CCCCC3	–	74.2	–	–	106.0	71.4
CCc1ccc2[nH]c(=O)c(CN(CCN3CCCC3)C(=O)NC3CCCCC3)cc2c1	–	–	–	–	85.5	·
O=C(Nc1ccccc1)c1cn2ccccc2n1	–	–	–	–	89.5	–
NC(=O)CC(NC(=O)Cc1ccc(Br)cc1)c1ccc(N2CCC(Cc3ccccc3)CC2)c([N+](=O)[O-])c1 (configuration not stated)	–	51	–	–	–	–
O=C1NC2c3c(Cl)sc(Cl)c3C(=O)C2O1 (configuration not stated)	–	68	–	–	–	–
COc1ccccc1CNC(=O)c1oc2ccc(S(=O)(=O)N3CCOCC3)cc2c1C	–	–	–	–	52	–
CCCCC1(Cc2cccc([N+](=O)[O-])c2)C(=O)N(c2ccccc2)N(c2ccccc2)C1=O	–	52.4	–	–	–	–
Cc1ccccc1CN(C)CCS(=O)(=O)c1cc(Cl)ccc1Cl	–	–	–	–	65	–
Cc1c(C(=O)N2CCN(C3CCS(=O)(=O)C3)CC2)oc2ccc(Cl)cc12 (configuration not stated)	–	–	–	–	–	–
COc1ccc(N/N=C(\C#N)C(=N)N2CCCCC2)cc1	–	–	–	–	–	–
N#Cc1c(NCCN)nc(-c2ccccc2)c2c1CCCC2	–	67	–	–	–	–
COc1cc(-c2nc(-c3ccccc3)c(-c3ccc(F)cc3)[nH]2)cc2c1OCO2	–	–	–	–	–	–
COc1ccc(C(C)=O)cc1CSc1nnc(Nc2ccccc2)s1	–	–	–	–	70.0	–
CC(C)c1ccc(/C=C(\NC(=O)c2ccccc2)C(=O)NCCCn2ccnc2)cc1	–	–	–	–	–	–
CC(OC(=O)c1ccc(F)c(S(=O)(=O)N2CCOCC2)c1)C(=O)NC1CCCC1 (configuration not stated)	–	–	–	–	–	–
SMILES	HIF-2a inh	Peg3 promoter	CF NFkB block	KKLEB tox	TWEAK-Fn14 inh	TROY signal inh
COc1ccc(-c2cc3nc(NCc4ccc(N(C)C)cc4)n(C)c(=O)c3s2)cc1OC	–	–	–	–	80	–
CCNc1nc(NCC)n2c(SCC(=O)Nc3ccc(C)cc3Br)nnc2n1	–	–	–	–	–	–
O=C1NC2(NN1c1ccccc1)C1CC3CC(C1)CC2C3 (configuration not stated)	–	–	–	–	88.2	·
Cc1ccccc1N1Cc2ccccc2C1=O	–	–	–	–	–	–
CCOC(=O)c1sc(N(Cc2ccccc2)C(=O)COC(=O)c2ccc(O)cc2)nc1C	–	–	–	–	71.2	–
Cc1ccc(NC(=O)COc2ccccc2C(N)=O)cc1S(=O)(=O)N1CCCCCC1	–	–	–	–	58	–

Bioassay records from PubChem.
